Experimental data as given in PubChem BioAssay.
Activity calls are given as the source filed them. Unless noted, no rule for the calls is given here.

Key:
[1] = tested on: XIP peptide (Xip251-270) binding; assay: XIP fragment 251-270 binding compounds – biochemical, small-molecule microarray, fluorescence 635/667 nm, 0.1 µg/mL protein, primary screen (AID 1182); settings: fluorescent protein binding, 635 nm, higher = more signal, called active from +8 up or from −8 down
XIP peptide (Xip251-270) = assay: compounds binding XIP fragment 251-270 – biochemical, small-molecule microarray, fluorescence 635/667 nm, 0.5 µg/mL protein, primary screen (AID 1183); settings: fluorescence 635 nm, higher = more signal
[2] = blood-stage malaria parasite viability loss – strain 3D7, DAPI fluorescence, 100 nL, primary screen (AID 1184);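 also: parasites grown inside human red blood cells in medium with human serum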; settings: P. falciparum 3D7 growth, 3 d, higher = more signal
[3] = molecular target: Homeobox protein Hox-A13 (Mus musculus) (UniProt Q62424); assay: disruptors of Hoxa13 oligonucleotide interaction – biochemical, fluorescence polarization, labeled oligonucleotide, primary screen (AID 1185); settings: Hoxa13:DNA binding, 15 min, higher = more signal, called active from +8 up or from −8 down
Sequence of Homeobox protein Hox-A13 (Mus musculus) (Q62424 whole entry, looked up): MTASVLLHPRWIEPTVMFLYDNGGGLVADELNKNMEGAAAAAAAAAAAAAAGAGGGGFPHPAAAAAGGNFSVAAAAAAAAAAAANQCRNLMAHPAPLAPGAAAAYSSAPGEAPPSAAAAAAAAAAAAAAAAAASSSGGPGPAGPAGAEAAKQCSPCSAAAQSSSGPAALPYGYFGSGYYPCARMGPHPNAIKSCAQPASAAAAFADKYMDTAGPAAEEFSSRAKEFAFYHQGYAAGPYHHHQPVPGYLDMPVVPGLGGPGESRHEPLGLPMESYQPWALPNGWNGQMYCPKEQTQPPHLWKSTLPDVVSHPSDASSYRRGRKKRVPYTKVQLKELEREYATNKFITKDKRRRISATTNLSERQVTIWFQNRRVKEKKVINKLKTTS

[4] = blockers of DNA damage checkpoint Chk1 activation – imaging, HeLa, hydroxyurea, phospho-Chk1 antibody, percent positive cells, primary screen (AID 1186); settings: hydroxyurea-induced phospho-Chk1 immunofluorescence imaging, higher = more signal
[5] = blockers of DNA damage checkpoint Chk1 activation – imaging, HeLa, hydroxyurea, phospho-Chk1 nuclear intensity, primary screen (AID 1187); settings: hydroxyurea-induced phospho-Chk1 immunofluorescence imaging, higher = more signal

| Compound | composite z-score [1] | composite z-score (XIP peptide (Xip251-270)) | z-score [2] | z-score [3] | z-score [4] | z-score [5] |
| --- | --- | --- | --- | --- | --- | --- |
| O=C1C2C=CC(C(O)c3ccc(F)cc3)N(Nc3ccc([N+](=O)[O-])cc3)C2C(=O)N1c1ccccc1 (stereo not given) | 0.224 (inactive) | 0.942 | -0.255 | -4.16 (inactive) | 0.137 (inactive) | 0.653 (inactive) |
| NC(=O)[C@@H]1[C@H]2C(=O)O[C@H](c3ccccc3)[C@H](c3ccccc3)N2[C@H](c2ccc(O)cc2)[C@@]12C(=O)Nc1ccc(C#CC3=CCCCC3)cc12 | 0.799 (inactive) | 0.619 | -0.303 | -0.487 (inactive) | 0.0025 (inactive) | 0.518 (inactive) |
| C=C(CCCC)/C(=C/C[C@@H](OC(C)=O)c1ccccc1OCCO)c1cc(C(=O)OC)ccc1OC | -0.0324 (inactive) | 0.906 | -2.51 | -4.39 (inactive) | -0.402 (inactive) | 0.114 (inactive) |
| [N-]=[N+]=NCc1ccccc1[C@H]1OC(c2ccc(OCCCO)cc2)=N[C@@]1(Cc1ccccc1)C(=O)N1CCCCC1 | -0.178 (inactive) | 0.625 | -2.4 | -4.35 (inactive) | -0.959 (inactive) | -1.5 (inactive) |
| COc1ccc(-c2cc3c(c(Cc4ccccc4)n2)[Si](C(C)C)(C(C)C)OC3)cn1 | 0.684 (inactive) | -0.342 | -2.79 | -2.5 (inactive) | -0.24 (inactive) | -0.828 (inactive) |
| C=C(C(=O)CC[C@H](OC(C)=O)c1ccccc1OCCO)C(C)C | -0.571 (inactive) | 0.332 | -2.09 | -0.163 (inactive) | -0.145 (inactive) | -0.0797 (inactive) |
| CC(C)(C)OC(=O)CC[C@]1(C(=O)NCCN2CCOCC2)COC(c2ccc(OCCCO)cc2)=N1 | 1.16 (inactive) | 0.759 | 0.51 | -3.66 (inactive) | -0.131 (inactive) | 0.0826 (inactive) |
| COC(=O)[C@@]1(Cc2ccc(OC)cc2)[C@H]2c3cc(C(=O)N4CCCC4)n(CCCNc4ncc(C(F)(F)F)cc4Cl)c3C[C@H]2CN1C(=O)c1ccccc1 | -0.546 (inactive) | 0.736 | -1.41 | -4.1 (inactive) | 0.259 (inactive) | -0.101 (inactive) |
| CO[C@H]1O[C@H](CO)[C@@H](OC(=O)Nc2ccc(Oc3ccccc3)cc2)[C@H](OC(=O)Nc2ccc3c(c2)OCO3)[C@@H]1OC(=O)Nc1ccc2c(c1)OCO2 | 0.23 (inactive) | 0.863 | -2.05 | -6.43 (inactive) | 0.126 (inactive) | 0.561 (inactive) |
| C[N+](C)(C)CCCC[C@@H]1NC(=O)[C@H]2C[C@@H](C(=O)NCCCCCCNC(=O)CS)[C@@H](c3ccc(O)cc3)N2C1=O | 0.945 (inactive) | -0.502 | 0.0331 | -2.68 (inactive) | -0.888 (inactive) | -0.233 (inactive) |
| Cc1ccc([C@H]2C(C(=O)O)=CCN2S(=O)(=O)c2ccc(C)cc2)cc1 | -0.609 (inactive) | 0.66 | 0.546 | -2.98 (inactive) | 0.586 (inactive) | -0.222 (inactive) |
| COc1ccc(C(O)C2C=CC3C(=O)N(C)C(=O)C3N2N(c2ccccc2)c2ccccc2)c2ccccc12 (stereo not given) | 0.742 (inactive) | 0.763 | 0.889 | -2.84 (inactive) | 0.436 (inactive) | 0.15 (inactive) |
| NC(=O)N1C(=O)C2C(C1=O)C1C=C(CCCO)C2C(C2CC2)N1Cc1cc2c(cc1Br)OCO2 (stereo not given) | -0.0845 (inactive) | -0.102 | 1.74 | -7.26 (inactive) | 0.207 (inactive) | 0.727 (inactive) |
| COc1ccc(C(=O)Nc2cccc(CN3C(=O)[C@]4(O[C@H](CCn5cc(CCO)nn5)[C@@H]([Si](C)(C)c5ccc(OC)cc5)[C@@H]4C)c4ccccc43)c2)cc1 | -0.16 (inactive) | 0.249 | -2.72 | -4.83 (inactive) | -0.745 (inactive) | -2.04 (inactive) |
| CCOC(=O)[C@H]1C/C=C/C[C@H](C(=O)OCC)C(=O)O[C@H]2[C@@H](OC)O[C@H](CO)[C@@H](OC(=O)c3ccc(Br)cc3)[C@@H]2OC1=O | 0.146 (inactive) | -0.103 | -1.11 | -1.2 (inactive) | -0.0241 (inactive) | 0.237 (inactive) |
| COc1cc(CO)cc(I)c1O[C@H]1C=C(C(=O)NCCO)C[C@@H](NC[C@@H]2CCCO2)[C@@H]1O | 0.546 (inactive) | 0.711 | -1.22 | -6.95 (inactive) | -0.399 (inactive) | -1.01 (inactive) |
| C=CCC(OC(C)=O)[C@@H]1[C@@H](N(Cc2ccc(-c3cccc(C(F)(F)F)c3)o2)C(=O)c2cccc3ccccc23)c2cc(OCCCO)ccc2N1C(=O)Cc1ccc2ccccc2c1 (stereo not given in full) | -0.16 (inactive) | 0.0499 | -1.78 | -3.09 (inactive) | 0.233 (inactive) | 0.504 (inactive) |
| COCCOC(=O)N1C(=O)[C@@]2(c3ccccc31)[C@H](C(=O)N1CCc3cc(OC)c(OC)cc3C1)[C@H]1C(=O)O[C@H](c3ccccc3)[C@H](c3ccccc3)N1[C@@H]2c1ccc(O)cc1 | 1.58 (inactive) | 0.807 | -0.45 | -1.34 (inactive) | -0.437 (inactive) | -0.469 (inactive) |

| Compound | composite z-score [1] | composite z-score (XIP peptide (Xip251-270)) | z-score [2] | z-score [3] | z-score [4] | z-score [5] |
| --- | --- | --- | --- | --- | --- | --- |
| CCCCCCc1nc(-c2ccc(-c3ccc(Cl)c(Cl)c3)o2)cc2c1[Si](C(C)C)(C(C)C)O[C@H]2c1ccccc1 | 2.93 (inactive) | 0.393 | -1.3 | -1.4 (inactive) | -0.682 (inactive) | -0.449 (inactive) |
| CCCC=C(CCC)[C@@H](NS(=O)(=O)c1ccc(Cl)cc1)c1ccc(C(=O)OC)cc1 | -0.126 (inactive) | 0.536 | 0.198 | -1.43 (inactive) | 0.47 (inactive) | 0.175 (inactive) |
| CC(C)[Si](C#CCCCC#N)(O[C@H](c1ccccc1)c1cn(Cc2cccc(Cl)c2)nn1)C(C)C | -0.186 (inactive) | 0.605 | -1.06 | -0.527 (inactive) | -0.628 (inactive) | -0.968 (inactive) |
| O=C1NC(=O)C2C1C=CC(C(O)c1ccc(-c3ccccc3)s1)N2Nc1ccc(Cl)cc1Cl (stereo not given) | -0.142 (inactive) | 0.701 | -0.0328 | -3.64 (inactive) | 0.197 (inactive) | 0.136 (inactive) |
| COC(=O)[C@@]1(Cc2ccc(OC)cc2)[C@H]2c3cc(C(=O)N4CCCC4)n(CCSCCO)c3C[C@H]2CN1C(=O)c1ccccc1 | 0.0308 (inactive) | 0.826 | -1.44 | -5.24 (inactive) | 1.35 (inactive) | 1.04 (inactive) |
| O=C1C2C=CC(C(O)C=Cc3ccc([N+](=O)[O-])cc3)N(n3cnnc3)C2C(=O)N1Cc1ccccc1 (stereo not given) | 1.01 (inactive) | 0.856 | -0.0257 | -3.97 (inactive) | -0.253 (inactive) | -0.32 (inactive) |
| O=C1O[C@H](c2ccccc2)[C@H](c2ccccc2)N2[C@H]1[C@@H](C(=O)NC[C@H](O)c1ccccc1)[C@]1(C(=O)Nc3ccc(C#CC4=CCCCC4)cc31)[C@H]2c1ccccc1OCCO | -0.0939 (inactive) | 0.203 | -0.285 | 1.5 (inactive) | 0.0263 (inactive) | -0.294 (inactive) |
| NC(=O)[C@@H]1[C@H]2C(=O)O[C@H](c3ccccc3)[C@H](c3ccccc3)N2[C@H](c2ccc(OCCO)cc2)[C@@]12C(=O)Nc1ccc(C#CC3=CCCCC3)cc12 | 0.124 (inactive) | 0.581 | -0.962 | 1.05 (inactive) | -0.0315 (inactive) | 0.0692 (inactive) |
| CN(C)CCCC[C@@H]1NC(=O)[C@H]2C[C@@H](C(=O)NCCCCCN)[C@@H](c3cccc(OCCO)c3)N2C1=O | 2.88 (inactive) | 0.84 | -0.419 | -2.91 (inactive) | 0.658 (inactive) | 0.729 (inactive) |
| O=C1O[C@H](c2ccccc2)[C@H](c2ccccc2)N2[C@H]1[C@@H](C(=O)NC[C@H](O)c1ccccc1)[C@]1(C(=O)Nc3ccccc31)[C@H]2c1ccc(O)cc1 | 1.5 (inactive) | 0.665 | -0.834 | -4.25 (inactive) | -0.0383 (inactive) | 0.188 (inactive) |
| [N-]=[N+]=NCc1ccccc1[C@@H]1OC(c2ccc(OCCCO)cc2)=N[C@]1(CCS(=O)(=O)c1ccccc1)C(=O)N1CCOCC1 | 1.06 (inactive) | 0.712 | -2.36 | -1.69 (inactive) | -0.535 (inactive) | -0.137 (inactive) |
| O=C1O[C@@H](c2ccccc2)[C@@H](c2ccccc2)N2[C@@H](c3ccccc3OCCO)[C@]3(C(=O)Nc4ccccc43)[C@@H](C(=O)O)[C@H]12 | 1.14 (inactive) | 0.457 | -0.6 | -6.35 (inactive) | 0.405 (inactive) | 0.5 (inactive) |
| COCCOC(=O)N1C(=O)[C@@]2(c3cc(C#CCCO)ccc31)[C@H](c1ccc(OCCO)cc1)N1[C@H](c3ccccc3)[C@H](c3ccccc3)OC(=O)[C@H]1[C@@H]2C(N)=O | 0.464 (inactive) | 0.779 | -0.222 | -1.33 (inactive) | -0.0438 (inactive) | 0.51 (inactive) |
| CC(C)NC(=O)[C@@]1(Cc2ccccc2I)c2ccccc2C(=O)N(Cc2ccccc2Cl)[C@H]1c1ccc(CO)cc1 | 0.705 (inactive) | 0.615 | 0.0173 | -3.93 (inactive) | -0.0537 (inactive) | 0.1 (inactive) |
| C=CC[C@]1(C(=O)NCc2ccccc2)N=C(c2ccc(OCCCO)cc2)O[C@H]1c1ccccc1CN=[N+]=[N-] | -0.274 (inactive) | 0.338 | -2.53 | 0.343 (inactive) | -0.158 (inactive) | -0.402 (inactive) |
| CC=CC(O)C1C=CC2C(=O)N(C)C(=O)C2N1N(c1ccccc1)c1ccccc1 (stereo not given) | 0.212 (inactive) | 0.414 | 0.0212 | -0.125 (inactive) | 0.341 (inactive) | 0.365 (inactive) |
| C=C(CCCC)/C(=C/C[C@H](OC(C)=O)c1ccccc1OCCO)c1cnc2ccccc2c1 | 2.68 (inactive) | 0.657 | -2.52 | -5.13 (inactive) | 0.444 (inactive) | 0.328 (inactive) |
